# Source: PubChem (Sanford-Burnham Center for Chemical Genomics)
# CYP2C19 inh: blockers of cytochrome P450 2C19 activity – biochemical, luminescence, ADME assay, primary screen. CYP2C19 Supersomes, luciferin-H EGE luminescence, 30 min. 96,000 compounds, 21% hits. P33261. AID 778, 2007. inhibition, % at 5 µM;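 active means CYP2C19 inhibition above a set limit at 5 µM in the primary screen, cut at about 50% in these data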
# CD11b adhes inh: inhibitors of CD11b/CD18 adhesion to fibrinogen, primary screen, K562 cells, luminescence | Integrin beta-2 (Homo sapiens) + Integrin alpha-M (Homo sapiens), P05107+P11215 | ATPlite luminescence; Mn2+ added to activate the integrin | inhibition, % at 10 µM | 93,000 compounds, 0.54% hits;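 active means primary inhibition of 50% or more at 10 µM, then 40% or more on retest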
# CYP2C9 inh: blockers of cytochrome P450 2C9 activity – biochemical, luminescence, ADME assay, primary screen; CYP2C9 Supersomes, luciferin-H conversion; inhibition, % at 5 µM; 96,000 compounds, 20% hits; AID 777, 2007;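 active means blocking of liver enzyme CYP2C9 beyond about 50% at 5 µM, limit read from the data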
# Target sequence (P11712 whole entry, looked up): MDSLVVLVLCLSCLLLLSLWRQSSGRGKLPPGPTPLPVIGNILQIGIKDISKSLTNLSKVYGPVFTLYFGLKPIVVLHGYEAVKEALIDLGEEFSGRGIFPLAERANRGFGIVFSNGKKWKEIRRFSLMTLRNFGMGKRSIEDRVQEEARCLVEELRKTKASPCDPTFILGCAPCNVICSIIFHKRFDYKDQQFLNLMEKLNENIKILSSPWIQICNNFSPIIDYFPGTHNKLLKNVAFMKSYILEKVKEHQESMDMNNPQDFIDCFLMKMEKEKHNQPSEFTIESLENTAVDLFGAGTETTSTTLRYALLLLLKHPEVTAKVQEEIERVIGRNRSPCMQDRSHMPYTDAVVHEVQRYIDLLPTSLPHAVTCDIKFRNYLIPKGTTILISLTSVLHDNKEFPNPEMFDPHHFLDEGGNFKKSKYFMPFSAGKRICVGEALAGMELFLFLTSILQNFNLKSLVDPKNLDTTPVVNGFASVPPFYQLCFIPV
# CYP2C9 activ: human CYP2C9 activators, primary screen, biochemical, luminescence; AID 1024, 2008; Cytochrome P450 2C9 (Homo sapiens), P11712; recombinant CYP2C9, luciferin-H conversion; hits give high values; factor 1 = untreated enzyme, 0 = blocked; activation factor at 5 µM; 96,000 compounds, 1.4% hits;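 active means activation factor of 2 or more for CYP2C9 at a 5 µM dose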
# Mac1 fbg enh: enhancers of CD11b/CD18 adhesion to fibrinogen, primary screen, K562 cells, luminescence; Integrin beta-2 (Homo sapiens) + Integrin alpha-M (Homo sapiens), P05107+P11215; 93,000 compounds, 0.07% hits; activation, % at 10 µM; AID 1499, 2009; ATPlite luminescence;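 active means 10 µM primary screen giving 50% or more activity, confirmed by 40% or more on retest at that dose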
# CYP2C19 activ: human CYP2C19 activators, primary screen, biochemical, luminescence; 96,000 tested, under 10 active; Cytochrome P450 2C19 (Homo sapiens), P33261; recombinant CYP2C19, luciferin-H EGE luminescence; hits give high values; 0 = fully inhibited enzyme, 1 = untreated enzyme; activation factor at 5 µM;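 active means activation factor of at least 2 at 5 µM in the primary screen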
# Numbers stand for hits; - = inactive; . = not tested or not shown. Sampled rows, rich in hits. Any-hit rate of the full collection: about 28%.
SMILES,CYP2C19 inh,CD11b adhes inh,CYP2C9 inh,CYP2C9 activ,Mac1 fbg enh,CYP2C19 activ
CC(C)N(C(=O)CSc1nc2ccccc2n1-c1ccccc1)C(C)C,51,.,.,.,.,-
CC(C)(C)NC(=O)c1ccc(COCC(F)(F)F)o1,-,-,-,-,-,-
Cc1ccc(-c2c(C#N)c(N)nc3c2CCCC3)s1,-,-,-,-,-,-
COc1ccc(NC(=O)CN(c2cccc(F)c2)S(C)(=O)=O)cc1OC,-,-,-,-,-,-
COc1ccccc1N(C(=O)NCc1ccccc1)C1=NCC(C)S1 (stereo not drawn),-,-,57.4,-,-,-
Cc1ccc(S(=O)(=O)c2cnc(-c3ccccc3)nc2Oc2ccccc2)cc1,-,-,-,-,-,-
C=C(C)CSc1nc2nc(C)c(Br)cc2[nH]1,55,-,-,-,-,-
CCC(=O)Nc1ccc(Nc2ccccc2)cc1,-,-,-,-,-,-
O=S(=O)(Cc1ccccc1)N1CCC(c2nc(-c3cccs3)no2)CC1,-,-,67.8,-,-,-
Cc1cc(C)nc(NC(=O)CSc2nc3ccccc3s2)n1,-,-,-,-,-,-
Cc1cc(C(=O)CSc2nc3ccc(Cl)cc3[nH]2)c(C)n1CC1CCCO1 (stereo not drawn),96,83,92,-,-,-
O=C(CCSc1nnc2scc(-c3ccccc3)n12)Nc1nc(-c2ccccc2)ns1,-,-,-,-,-,-
COCCN1CCn2c(nc3cc(NC(=O)c4ccc(OC)cc4)ccc32)C1,-,-,-,-,-,-
CCOc1cccc2cc(-c3nnc(NCc4ccco4)s3)c(=O)oc12,-,-,-,2.9,-,-
Cc1cc(Cl)ccc1OC(C)c1nnc(N)s1 (stereo not drawn),61,-,-,-,-,-
CCN(CC)C(=O)CSc1nnc(CNc2ccc(F)cc2)o1,-,.,-,-,.,-
CC(C)c1ccccc1NC(=S)NN(Cc1ccccc1)c1ccccc1,62.5,.,-,-,.,-
COCCN(CC(=O)NCC1CCCO1)C(=O)CCC(=O)Nc1cc(C)on1 (stereo not drawn),-,-,-,-,-,-
COc1ccc(-c2nnc(SCC(=O)c3ccc[nH]3)o2)cc1,-,-,-,-,-,-
CCOc1ccc2[nH]c(=O)c(C(c3nnnn3CC3CCCO3)N3CCc4ccccc4C3)cc2c1 (stereo not drawn),50.0,-,67.5,-,-,-
CCOc1ccc2nc(-c3ccccc3)nc(SCC(=O)Nc3ncc(C)s3)c2c1,-,-,-,-,-,-
CC(C)N(C(=O)CSc1nnc(Cn2nnc3ccccc32)n1C)C(C)C,-,-,-,-,-,-
O=C(CSCC(=O)OCn1nnc2ccccc2c1=O)Nc1ccc(Cl)cc1,-,.,-,-,.,-
CC(=O)Nc1ccc(S(=O)(=O)N2CCN(Cc3ccncc3)CC2)cc1,94.7,-,53.6,-,-,-
COc1ccccc1NC(=O)COc1ccccc1,-,-,-,-,-,-
SMILES,CYP2C19 inh,CD11b adhes inh,CYP2C9 inh,CYP2C9 activ,Mac1 fbg enh,CYP2C19 activ
COc1ccc(S(=O)(=O)Nc2ccc3ccccc3c2)cc1C,100.3,-,100.3,-,-,-
Cc1cc(C)[n+](-c2ccc(F)cc2)c2[nH]c(=O)[nH]c(=O)c12,.,-,.,.,-,.
CCOc1ccccc1NC(=O)CCC(=O)O,-,.,-,-,.,-
Cc1cc(C)n(-c2c(F)c(F)c(CO)c(F)c2F)n1,-,-,-,-,-,-
CCN(CC)C(=O)CC(c1ccc(F)cc1)c1ccc(OC)cc1 (stereo not drawn),.,-,.,.,-,.
Cc1ccc(OCCCC(=O)Nc2nncs2)cc1,88.2,-,74.3,-,-,-
CCC(=O)c1cc(F)c(N2CCN(S(=O)(=O)c3ccc(C)cc3)CC2)cc1C,-,-,59,-,-,-
CCCn1c(N)c(C(=O)CSc2nnnn2-c2ccc(O)cc2)c(=O)n(C)c1=O,-,-,-,-,-,-
Cc1ccc[n+](C(C)C(=O)Nc2ccc(C)c([N+](=O)[O-])c2)c1 (stereo not drawn),-,-,-,-,-,-
CC(=O)Nc1ccc(OCC(O)CN2CCN(c3cc(Cl)ccc3C)CC2)cc1 (stereo not drawn),84,-,61,-,-,-
CCN1CNC(=S)N(c2cccc(C)c2C)C1,-,.,-,-,.,-
C/C(=N\NC(=O)OC(C)(C)C)c1cccc([N+](=O)[O-])c1,.,-,.,.,-,.
COc1cccc(C2C(C(C)=O)=C(O)C(=O)N2CCc2c[nH]c3ccccc23)c1 (stereo not drawn),-,-,70,-,-,-
CCc1nn2c(=O)cc(N3CCN(c4cc(C)nc5ccccc45)CC3)nc2s1,-,-,-,-,-,-
O=C(COC(=O)C1(c2ccccc2F)CCCC1)NC1CCS(=O)(=O)C1 (stereo not drawn),-,-,-,-,-,-
Cn1cc(S(=O)(=O)CC(=O)Nc2ccc(Br)cc2)c2ccccc21,99,-,-,-,-,-
COc1ccc(-c2[nH]ncc2-c2ccc(Cl)cc2)c(O)c1,75,-,-,-,-,-
Nc1nc(NC(=O)c2cccc(S(=O)(=O)N3CCCCCC3)c2)nc(-c2ccccc2)n1,-,-,-,-,-,-
COc1ccc(Br)cc1/C=c1\sc2nc(-c3ccco3)nn2c1=O,62.1,-,60.7,-,-,-
COC(=O)C1=C(C)OC(N)=C(C#N)C1c1cc(C)sc1C (stereo not drawn),88,-,-,-,-,-
Cc1cccc2sc(NC(=O)CN(C)S(=O)(=O)c3ccc(Br)s3)nc12,61.9,-,-,-,-,-
COc1ccccc1N1CCN(C(=O)c2cc(C3CC3)on2)CC1,81,-,77,-,-,-
CC1CCCC(NC(=O)c2ccc3c(=O)n(CC4CCCO4)c(=O)[nH]c3c2)C1C (stereo not drawn),-,-,-,-,-,-
COc1ccc(N=Cc2cc3c(cc2O)OC(N)=C(C#N)C3c2ccccc2)cc1 (stereo not drawn),.,-,.,.,-,.
Cc1c(C(=O)NC2=NCCS2)oc2ccccc12,61,-,-,-,-,-
CC(C)(C)OC(=O)N[C@@H](Cc1ccccc1)C(=O)N1CCC(C(=O)O)CC1,-,.,-,-,.,-
